Reference: PubChem BioAssay (NCI)
About 79,000 compounds went through this panel and 15% of them were active in at least one assay; those are over-represented in the sample as a whole. The source made the active and inactive calls. Rule as the data show it: active = growth inhibition above about 70%; inactive = the rest.

Experiments:
[1] = NCI Yeast Anticancer Drug Screen. Data for the rad52 strain (AID 147);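 also: 0% = growth of vehicle-treated control cultures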; conditions: S. cerevisiae rad52 mutant growth inhibition, stronger effect = higher value
How it was run: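 DNA repair-defective yeast; compound exposure; growth scored against vehicle controls.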

[2] = NCI Yeast Anticancer Drug Screen. Data for the wt1 strain (AID 149);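 also: 0% = growth of vehicle-treated wt1 cultures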; conditions: S. cerevisiae wt1 strain (SPY 50644) growth inhibition, stronger effect = higher value
How it was run: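 Readout: yeast growth inhibition, normalised to vehicle controls, in the wt1 strain exposed to test compounds.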

[3] = NCI Yeast Anticancer Drug Screen. Data for the rad50EPP+ strain (AID 151);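 also: 0% = growth of vehicle-treated control cultures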; conditions: S. cerevisiae rad50 mutant strain, stronger effect = higher value
How it was run: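 rad50EPP+ yeast treated with test compounds. Readout: growth vs vehicle control.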

[4] = NCI Yeast Anticancer Drug Screen. Data for the mgt1 strain (AID 153); conditions: S. cerevisiae mgt1 mutant growth inhibition, stronger effect = higher value
How it was run: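 Growth inhibition relative to vehicle controls was scored for the mgt1 yeast strain after compound exposure.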

[5] = NCI Yeast Anticancer Drug Screen. Data for the rad50 strain (AID 155);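 also: 0% = growth of vehicle-only cultures of the same strain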; conditions: S. cerevisiae rad50 strain growth inhibition, stronger effect = higher value
How it was run: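 Compounds were tested on a yeast strain with an engineered DNA damage repair alteration; the reported value is growth inhibition normalised to vehicle treatment.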

[6] = NCI Yeast Anticancer Drug Screen. Data for the mec2-1 strain (AID 157); conditions: S. cerevisiae mec2-1 strain, stronger effect = higher value
How it was run: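 Growth inhibition is read against vehicle-treated controls after compound exposure of the mec2-1 yeast strain, which is defective in DNA damage repair or cell cycle control.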

[7] = NCI Yeast Anticancer Drug Screen. Data for the sgs1 mgt1 strain (AID 161);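 also: 0% = growth of cultures given vehicle only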; conditions: S. cerevisiae sgs1 mgt1 strain, stronger effect = higher value
How it was run: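 Yeast cells carrying a defined DNA-repair defect were exposed to test compounds. Growth inhibition was measured relative to vehicle-treated controls.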

[8] = NCI Yeast Anticancer Drug Screen. Data for the CLN2oe strain (AID 163);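 also: 0% = growth of vehicle-only control cultures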; conditions: S. cerevisiae CLN2oe strain, stronger effect = higher value
How it was run: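 Compound-treated yeast; growth vs vehicle ctrl = % inhibition. Genetically altered strain (cell-cycle control).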

[9] = NCI Yeast Anticancer Drug Screen. Data for the cln2 rad14 strain (AID 165);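 also: 0% = growth equal to vehicle treated cultures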; conditions: S. cerevisiae cln2 rad14 strain, stronger effect = higher value
How it was run: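 Growth inhibition, relative to vehicle-treated controls, is the read-out. The test organism is a yeast strain with defined genetic alterations, cln2 rad14.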

[10] = NCI Yeast Anticancer Drug Screen. Data for the bub3 strain (AID 167); conditions: S. cerevisiae bub3 mutant strain, stronger effect = higher value
How it was run: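 Growth of a checkpoint-deficient yeast mutant is measured after compound exposure. Values represent inhibition relative to vehicle.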

[11] = NCI Yeast Anticancer Drug Screen. Data for the wt2 strain (AID 169);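 also: 0% = growth of vehicle-treated yeast cultures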; conditions: S. cerevisiae wt2 strain growth inhibition, stronger effect = higher value
How it was run: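 Compound exposure of yeast; growth compared with vehicle controls; inhibition reported.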

[12] = NCI Yeast Anticancer Drug Screen. Data for the mlh1 strain (AID 171);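 also: 0% = growth of vehicle-treated control cultures of the same strain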; conditions: S. cerevisiae mlh1 strain growth inhibition, stronger effect = higher value
How it was run: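 Compounds are applied to a genetically altered yeast strain, and its growth is compared with that of vehicle-treated cultures to give percent inhibition.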

[13] = NCI Yeast Anticancer Drug Screen. Data for the sgs1 strain (AID 173);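 also: 0% = growth of vehicle-only control cultures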; conditions: S. cerevisiae sgs1 mutant, stronger effect = higher value
How it was run: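 Compounds applied to genetically altered yeast; growth compared with vehicle-treated cultures to give % inhibition.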

[14] = NCI Yeast Anticancer Drug Screen. Data for the mlh1 rad18 strain (AID 175); conditions: S. cerevisiae mlh1 rad18 strain growth inhibition, stronger effect = higher value
How it was run: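 Cells of a genetically altered yeast strain, deficient in DNA damage repair, were treated with compound. Their growth was then compared with that of vehicle-treated cultures to give inhibition.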

[15] = NCI Yeast Anticancer Drug Screen. Data for the rad18 strain (AID 177); conditions: S. cerevisiae rad18 mutant growth inhibition, stronger effect = higher value
How it was run: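 Compounds are applied to a repair-deficient yeast strain, and growth is compared with that of vehicle-treated cultures to give percent inhibition.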

[16] = at 5.0 µM (retest, dose inferred, filed as 0.5)
[17] = at 50.0 µM (retest, dose inferred, filed as 5.0)

Measured: growth inhibition

COc1ccc2cc(C(C)C(=O)N3CCOC3=O)ccc2c1 (stereo not drawn)
active: [10]; [17] 75% | [14]; [17] 78%
inactive: [1]; at 1.2 µM -9% | [1]; at 3.7 µM -16% | [1]; at 11.0 µM -7% | [1]; at 33.0 µM -8% | [1]; at 100.0 µM 12% | [2]; at 1.2 µM -34% | [2]; at 3.7 µM -34% | [2]; at 11.0 µM -29% | [2]; at 33.0 µM -31% | [2]; at 100.0 µM -22% | [3]; at 1.2 µM 5% | [3]; at 3.7 µM 5% | [3]; at 11.0 µM 7% | [3]; at 33.0 µM 9% | [3]; at 100.0 µM 22% | [4]; at 1.2 µM 5% | [4]; at 3.7 µM 6% | [4]; at 11.0 µM 7% | [4]; at 33.0 µM 21% | [4]; at 100.0 µM 45% | [5]; at 1.2 µM 21% | [5]; at 3.7 µM 24% | [5]; [16] -14% | [5]; at 11.0 µM 15% | [5]; at 33.0 µM 23% | [5]; [17] 27% | [5]; at 50.0 µM 60.6% | [5]; at 100.0 µM 50% | [6]; at 1.2 µM -21% | [6]; at 3.7 µM -28% | [6]; [16] -11% | [6]; at 11.0 µM -27% | [6]; at 33.0 µM -19% | [6]; [17] 9% | [6]; at 50.0 µM 23.9% | [6]; at 100.0 µM 11% | [7]; [16] 7% | [7]; [17] 37% | [7]; at 50.0 µM 57.1% | [8]; at 1.2 µM 11% | [8]; at 3.7 µM 5% | [8]; at 11.0 µM -3% | [8]; at 33.0 µM -6% | [8]; at 100.0 µM 11% | [9]; [16] 16% | [9]; [17] 17% | [9]; at 50.0 µM 24.7% | [10]; at 1.2 µM 29% | [10]; at 3.7 µM 25% | [10]; [16] -15% | [10]; at 11.0 µM 24% | [10]; at 33.0 µM 21% | [10]; at 50.0 µM 29.2% | [10]; at 100.0 µM 40% | [11]; at 1.2 µM -41% | [11]; at 3.7 µM -41% | [11]; at 11.0 µM -34% | [11]; at 33.0 µM -28% | [11]; at 100.0 µM -7% | [12]; at 1.2 µM 21% | [12]; at 3.7 µM 10% | [12]; at 11.0 µM 11% | [12]; at 33.0 µM 21% | [12]; at 100.0 µM 64% | [13]; at 1.2 µM -2% | [13]; at 3.7 µM -12% | [13]; at 11.0 µM -2% | [13]; at 33.0 µM 3% | [13]; at 100.0 µM 27% | [14]; [16] -28% | [14]; at 50.0 µM 44.1% | [15]; at 1.2 µM 13% | [15]; at 3.7 µM 10% | [15]; at 11.0 µM 9% | [15]; at 33.0 µM 4% | [15]; at 100.0 µM 21%
